Bioassay records deposited in PubChem BioAssay by several laboratories.
TROY signal inh: blocks TROY-dependent signaling in reporter cells | Q293 LMP1-TROYcd NF-kB luciferase reporter, 4 h | inhibition, % at 10 µM | 360,000 compounds, 0.98% hits;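 active means compounds whose plate-normalised and pattern-corrected inhibition of the luciferase reporter signal at the single screening dose is 50% or more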
LGR2 antag: inhibitors of bursicon-induced Drosophila LGR2 receptor cAMP signaling; 380,000 compounds, 0.35% hits; HEK293 LGR2, CRE-luciferase, bursicon-stimulated, 4 h; inhibition, % at 9.99 µM;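 active means drop in luminescence signal, shown as inhibition above about 50% in the replicate tests, limit read from the data, passing the limit was not always enough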;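 further: agonist challenge used bursicon conditioned medium at about half maximal strength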
TWEAK Fn14 block: TWEAK-Fn14 signaling inhibition. TWEAK-stimulated Fn14 reporter cells, luciferase luminescence, 8 h. 360,000 compounds, 2% hits. AID 1159606. inhibition, % at 10 µM; in the data active means inhibition above about 50%
TRPM1 prom inh: inhibitors of MITF-driven TRPM1 promoter in melanoma cells. inhibition, % at 12.5 µM. SK-MEL-5 TRPM1 promoter luciferase, 24 h. AID 488899. 330,000 compounds, 0.83% hits;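 active means mean inhibition across replicates of 60% or more, whatever share of single replicates reaches that level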
MITF act: increases MITF-driven TRPM1 promoter luciferase signal; SK-MEL-5 TRPM1-promoter luciferase, 24 h; % of positive control, neutral wells = 0; activation, % at 12.5 µM; 300,000 compounds, 0.75% hits; AID 588334;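 active means mean activation of at least 80% with every replicate also reaching 80%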
LMP1 NFkB inh: inhibitors of Epstein-Barr LMP1-induced NF-kappaB reporter | 350,000 compounds, 0.69% hits | inhibition, % at 12.5 µM | LMP1-induced NF-kappaB luciferase reporter cells, luminescence; in the data active means inhibition above about 41%
Large screens that a line does not name were inactive. Only some compounds are listed: those with a hit (about 3% of all), similar ones and a draw of the others.

CCCCC(=O)NC(c1ccccc1Cl)c1ccc2cccnc2c1O (stereo unspecified)	TRPM1 prom inh 71, LMP1 NFkB inh 72
O=C(Nc1ncc([N+](=O)[O-])s1)c1cccc([N+](=O)[O-])c1	TWEAK Fn14 block 93
CN(C)S(=O)(=O)c1ccc(/C(O)=C2/C(=O)C(=O)N(Cc3cccnc3)C2c2cccs2)cc1 (stereo unspecified)	none
Cc1ccc(C)c(S(=O)(=O)Nc2cc(SCC(=O)O)c(O)c3ccccc23)c1	TROY signal inh 59.2, TWEAK Fn14 block 94.4, TRPM1 prom inh 67.1 (no result: LGR2 antag)
Cc1ccc(-c2cc(-c3ccccc3)no2)cc1	LGR2 antag 57.1, TWEAK Fn14 block 59.6
CCc1ccc(OCC(=O)O/N=C(\N)c2ccncc2)c(Br)c1	MITF act 103.4
Nc1ncnc(SCc2c(F)cccc2Cl)n1	none (no result: MITF act)
CCN(CC(=O)Nc1ccc(NC(C)=O)cc1)C(=O)/C=C/c1cn(-c2ccccc2)nc1-c1cccs1	none
CCOC(=O)OC(C)OC(=O)[C@@H]1N2C(=O)[C@@H](NC(=O)[C@H](N)c3ccccc3)[C@H]2SC1(C)C (stereo partly specified)	LMP1 NFkB inh 56 (no result: LGR2 antag)
Cc1ccc(-c2nnc(NCc3nc4ccccc4[nH]3)c3ccccc23)cc1S(=O)(=O)N(C)C	TROY signal inh 52, LGR2 antag 58, TWEAK Fn14 block 55
CNC(=O)C[C@@H]1CC[C@@H]2[C@@H](COc3ccc(NC(=O)Nc4ccc(F)c(F)c4)cc3C(=O)N2C)O1	none (no result: TROY signal inh, TWEAK Fn14 block, TRPM1 prom inh, MITF act, LMP1 NFkB inh)
CN(C)CCNC(=O)/C(=C/c1ccc(-c2cccc(Cl)c2)o1)NC(=O)c1ccccc1	none
Cc1cccc(C)c1Cn1c(C)c(C(=O)NCc2ccccc2C(F)(F)F)sc1=O	none (no result: TRPM1 prom inh, MITF act, LMP1 NFkB inh)
Cc1oc2c(cc(NS(=O)(=O)c3ccc(C(C)C)cc3)c3ccccc32)c1C(=O)O	none
CCCNC(=O)C[C@@H]1C[C@H]2c3cc(NS(C)(=O)=O)ccc3O[C@H]2[C@@H](CO)O1	none (no result: TROY signal inh, TWEAK Fn14 block, TRPM1 prom inh, MITF act, LMP1 NFkB inh)
CCCNC(=O)N1C[C@H](O)COC[C@H]2O[C@H](CC(=O)N3CCOCC3)CC[C@@H]21	none (no result: TROY signal inh, TWEAK Fn14 block, TRPM1 prom inh, MITF act, LMP1 NFkB inh)
O=C(NC1CCCC1)[C@@H]1[C@@H](CO)[C@@H]2Cn3c(ccc(-c4ccccc4)c3=O)[C@H]1N2	none (no result: TROY signal inh, TWEAK Fn14 block, TRPM1 prom inh, MITF act, LMP1 NFkB inh)
CC(=O)[C@H]1CC[C@H]2[C@@H]3CCC4=CC(=O)CC[C@]4(C)[C@H]3[C@H](O)C[C@]12C	none
Nc1ccc(S(=O)(=O)c2cc(O)c3ccccc3c2O)cc1	TROY signal inh 74, TWEAK Fn14 block 79
COc1ccccc1-c1ccc(C2[C@H]3CNC[C@@H]2N3S(=O)(=O)c2ccc(C)cc2)cc1 (stereo partly specified)	none (no result: TROY signal inh, TWEAK Fn14 block, TRPM1 prom inh, MITF act, LMP1 NFkB inh)
CC(=O)Nc1ccc(NC2=C(Cl)C(=O)c3ccccc3C2=O)cc1	LGR2 antag 55.8 (no result: TROY signal inh, TWEAK Fn14 block, TRPM1 prom inh, MITF act, LMP1 NFkB inh)
O=C(N[C@@H]1CC[C@H](CCNC(=O)C2CCCC2)O[C@@H]1CO)c1ccncc1	none (no result: TROY signal inh, TWEAK Fn14 block, TRPM1 prom inh, MITF act, LMP1 NFkB inh)
COc1cc(/C=C/C(=O)c2ccc3c(c2)OCCO3)cc(OC)c1OC	TWEAK Fn14 block 67 (no result: MITF act)
CCCCOc1ccc(C(=O)C(CN2CCOCC2)c2ccccc2)cc1 (stereo unspecified)	none (no result: LGR2 antag)
COc1ccc(NC(=O)c2noc3c2CCC3)cc1	TWEAK Fn14 block 58 (no result: LGR2 antag, MITF act)
COc1ccc2c3c([nH]c2c1)[C@@H](CO)NCC31CCN(Cc2ccc(F)cc2)CC1	none (no result: TROY signal inh, TWEAK Fn14 block, TRPM1 prom inh, MITF act, LMP1 NFkB inh)
Cc1c(Cc2ccccc2)sc(/N=C/c2c(O)ccc3ccccc23)c1C(N)=O	none (no result: LGR2 antag)
COC(=O)[C@@]1(Cc2ccc(F)cc2)[C@H]2c3cc(C(=O)N4CCCC4)n(CCCNc4ncc(C(F)(F)F)cc4Cl)c3C[C@H]2CN1C(=O)c1ccccc1	LMP1 NFkB inh 45
COC(=O)c1ccccc1NC(=O)c1nc(S(=O)(=O)Cc2ccccc2)ncc1Cl	TROY signal inh 57.7, TWEAK Fn14 block 76.2, TRPM1 prom inh 93.4
Cc1noc(C)c1S(=O)(=O)N(C)C[C@H]1OCCCC[C@H](C)Oc2ccc(NC(=O)Nc3cccc4ccccc34)cc2C(=O)N([C@H](C)CO)C[C@@H]1C	none (no result: TROY signal inh, TWEAK Fn14 block, TRPM1 prom inh, MITF act, LMP1 NFkB inh)
Cn1nc(-c2ccccn2)nc2c(=O)n(C)c(=O)nc1-2	TROY signal inh 57, LGR2 antag 103, TWEAK Fn14 block 102, TRPM1 prom inh 104
Cc1ccnc2c1ccc1cccnc12	TRPM1 prom inh 79, LMP1 NFkB inh 80
O=C(N/N=C/c1cn(-c2ccccc2)nc1-c1cccs1)c1ccccc1F	none (no result: LGR2 antag)
Cc1ccc(-n2[nH]c(=O)c(-c3ccccn3)c2C)cc1	TROY signal inh 81, LGR2 antag 94, TWEAK Fn14 block 101, TRPM1 prom inh 83, LMP1 NFkB inh 66
Nc1c(C(=O)N2CCOCC2)sc2nc3c(cc12)CCCC3	LGR2 antag 71, LMP1 NFkB inh 56
